Holding throughout (set-up): scale not given: direction of the effect not stated beside the values
The target of test [1] is Protein translocase subunit SecA (Escherichia coli (strain K12)) (UniProt P10408). The experiment in a line: Assay to Identify E. coli SecA ATPase Inhibitors. The note with it: 30 µM. It is filed as functional.
In test [2] the target is T1, Ubiquitin-activating enzyme e1, putative (Leishmania donovani (strain BPK282A1)) (UniProt E9BSI1).
T1 sequence (whole entry): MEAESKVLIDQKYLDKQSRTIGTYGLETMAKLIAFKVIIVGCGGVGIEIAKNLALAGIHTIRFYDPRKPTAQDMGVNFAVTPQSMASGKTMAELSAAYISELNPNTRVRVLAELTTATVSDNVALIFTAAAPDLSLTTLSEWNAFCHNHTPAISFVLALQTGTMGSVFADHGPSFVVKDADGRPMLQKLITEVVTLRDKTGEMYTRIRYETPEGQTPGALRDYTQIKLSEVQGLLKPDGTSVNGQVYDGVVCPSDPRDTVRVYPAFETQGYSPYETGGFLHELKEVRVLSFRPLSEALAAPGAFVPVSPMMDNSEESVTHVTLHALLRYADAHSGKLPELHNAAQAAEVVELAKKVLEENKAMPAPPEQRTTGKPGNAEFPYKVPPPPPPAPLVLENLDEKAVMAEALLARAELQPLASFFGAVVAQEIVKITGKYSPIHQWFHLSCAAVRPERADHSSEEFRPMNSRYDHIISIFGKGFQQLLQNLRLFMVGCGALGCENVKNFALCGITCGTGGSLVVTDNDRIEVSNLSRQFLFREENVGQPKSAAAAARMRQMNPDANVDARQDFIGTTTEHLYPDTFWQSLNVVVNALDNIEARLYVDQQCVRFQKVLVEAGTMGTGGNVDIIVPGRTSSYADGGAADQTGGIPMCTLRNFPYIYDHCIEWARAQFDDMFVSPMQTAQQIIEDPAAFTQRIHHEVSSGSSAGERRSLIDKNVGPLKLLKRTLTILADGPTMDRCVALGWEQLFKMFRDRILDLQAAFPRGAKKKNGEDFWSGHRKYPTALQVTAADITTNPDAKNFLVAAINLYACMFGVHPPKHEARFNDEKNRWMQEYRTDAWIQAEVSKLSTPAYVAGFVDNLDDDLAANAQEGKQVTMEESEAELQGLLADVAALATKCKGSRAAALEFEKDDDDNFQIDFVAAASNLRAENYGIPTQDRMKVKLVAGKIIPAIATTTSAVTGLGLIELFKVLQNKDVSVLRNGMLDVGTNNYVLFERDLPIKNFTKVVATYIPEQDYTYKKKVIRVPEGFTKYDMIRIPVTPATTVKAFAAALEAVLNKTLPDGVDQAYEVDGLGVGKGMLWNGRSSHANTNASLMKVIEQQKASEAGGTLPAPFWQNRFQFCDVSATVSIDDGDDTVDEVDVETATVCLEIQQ
Briefly: Leishmania donovani Ubiquitin Activating Enzyme (LdE1). Type of test: functional. As to conditions: 30 µM.

Test [3] has as its target Sialic acid-binding Ig-like lectin 9 (Homo sapiens) (UniProt Q9Y336). Briefly: Hs-Siglec9 ALPHAscreen SOP 20170721. The note with it: 10 µM.
Test [4] deals with Trypanosoma cruzi. Briefly: Trypanosoma cruzi phosphomannomutase and mannose-1-phosphate guanylyltransferase assay. It is filed as functional. The note with it: 10 µM.
The target of test [5] is T2, Arginase-2, mitochondrial (Homo sapiens) (UniProt P78540).
T2 sequence (whole entry): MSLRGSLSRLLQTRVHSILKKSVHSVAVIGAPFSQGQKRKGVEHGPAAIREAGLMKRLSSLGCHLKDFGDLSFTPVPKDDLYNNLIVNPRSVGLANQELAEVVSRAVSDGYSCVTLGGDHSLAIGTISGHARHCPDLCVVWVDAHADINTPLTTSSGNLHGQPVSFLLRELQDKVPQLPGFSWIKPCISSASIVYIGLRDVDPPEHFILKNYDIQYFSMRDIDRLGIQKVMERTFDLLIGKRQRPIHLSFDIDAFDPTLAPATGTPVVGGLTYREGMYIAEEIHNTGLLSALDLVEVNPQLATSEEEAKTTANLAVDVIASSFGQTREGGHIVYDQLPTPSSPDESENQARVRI
Briefly: in vitro enzyme assay to detect the production of urea directly proportional to the activity of Arginase II. Also: in the data most compounds retested in dose-response had high values. The note with it: 33.3 µM. Type of test: functional.

For test [6], the target named is T3, Proteasome subunit beta (Trypanosoma cruzi) (UniProt O96673).
T3 sequence (whole entry): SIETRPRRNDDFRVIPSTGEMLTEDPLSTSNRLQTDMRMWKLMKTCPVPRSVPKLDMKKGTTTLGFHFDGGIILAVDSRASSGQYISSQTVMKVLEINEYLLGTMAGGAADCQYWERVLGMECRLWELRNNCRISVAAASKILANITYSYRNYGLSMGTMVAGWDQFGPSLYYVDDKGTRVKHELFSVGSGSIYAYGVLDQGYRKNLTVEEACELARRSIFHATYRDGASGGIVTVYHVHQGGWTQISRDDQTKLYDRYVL
Briefly: Trypanosoma cruzi proteasome chymotrypsin-like activity (TcProtChymo) assay. Also: in the data most compounds retested in dose-response had high values. Type of test: functional. As to conditions: 9.37 µM.

For test [7], the species on record is Homo sapiens. The experiment in a line: To identify inhibition of the IFN signalling (Jak-Stat) pathway via expression of an eGFP reporter gene under the control of an IFN-stimulated response element (ISRE) containing MxA promoter. As to conditions: 30 µM. It is filed as functional.
Test [8] addresses T4, Tyrosyl-tRNA synthetase, putative (Trypanosoma cruzi (strain CL Brener)) (UniProt Q4DSP6).
T4 sequence (whole entry): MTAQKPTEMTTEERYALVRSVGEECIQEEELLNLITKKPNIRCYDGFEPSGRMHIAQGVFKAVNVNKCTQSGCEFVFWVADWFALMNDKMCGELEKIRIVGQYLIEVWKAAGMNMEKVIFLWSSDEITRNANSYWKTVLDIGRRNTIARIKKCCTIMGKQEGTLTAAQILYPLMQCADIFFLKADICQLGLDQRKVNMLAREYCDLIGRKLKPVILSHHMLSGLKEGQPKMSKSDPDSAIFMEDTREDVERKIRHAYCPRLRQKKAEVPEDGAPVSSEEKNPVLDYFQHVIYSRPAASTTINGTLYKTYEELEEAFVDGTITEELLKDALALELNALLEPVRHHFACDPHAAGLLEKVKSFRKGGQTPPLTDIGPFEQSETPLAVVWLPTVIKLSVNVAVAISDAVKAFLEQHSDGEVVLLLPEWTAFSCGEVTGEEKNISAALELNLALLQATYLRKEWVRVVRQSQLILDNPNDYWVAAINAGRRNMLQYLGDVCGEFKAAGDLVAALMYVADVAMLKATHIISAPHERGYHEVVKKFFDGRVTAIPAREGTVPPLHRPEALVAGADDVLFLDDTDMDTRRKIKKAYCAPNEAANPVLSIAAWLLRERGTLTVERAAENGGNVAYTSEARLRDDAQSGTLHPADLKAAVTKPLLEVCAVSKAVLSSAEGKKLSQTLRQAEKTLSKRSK
The experiment in a line: Trypanosoma cruzi tyrosyl tRNA synthetase (TcYRS) _High Tyrosine SOP. Also: in the data most compounds retested in dose-response had high values. As to conditions: 30 µM. It is filed as functional.

Test [9] deals with T4, Tyrosyl-tRNA synthetase, putative (Trypanosoma cruzi (strain CL Brener)). Briefly: Trypanosoma cruzi tyrosyl tRNA synthetase (TcYRS) SOP. Type of test: functional. The note with it: 30 µM.
The target of test [10] is Chromo domain-containing protein 1 (Saccharomyces cerevisiae (strain ATCC 204508 / S288c) (Baker's yeast)) (UniProt P32657). Briefly: ScCHD-1 Enzyme Inhibition Assay. Also: in the data most compounds retested in dose-response had high values. It is filed as functional. The note with it: 30 µM.
Chain of Chromo domain-containing protein 1 (Saccharomyces cerevisiae (strain ATCC 204508 / S288c) (Baker's yeast)) (P32657 whole entry, the tested form may be a part): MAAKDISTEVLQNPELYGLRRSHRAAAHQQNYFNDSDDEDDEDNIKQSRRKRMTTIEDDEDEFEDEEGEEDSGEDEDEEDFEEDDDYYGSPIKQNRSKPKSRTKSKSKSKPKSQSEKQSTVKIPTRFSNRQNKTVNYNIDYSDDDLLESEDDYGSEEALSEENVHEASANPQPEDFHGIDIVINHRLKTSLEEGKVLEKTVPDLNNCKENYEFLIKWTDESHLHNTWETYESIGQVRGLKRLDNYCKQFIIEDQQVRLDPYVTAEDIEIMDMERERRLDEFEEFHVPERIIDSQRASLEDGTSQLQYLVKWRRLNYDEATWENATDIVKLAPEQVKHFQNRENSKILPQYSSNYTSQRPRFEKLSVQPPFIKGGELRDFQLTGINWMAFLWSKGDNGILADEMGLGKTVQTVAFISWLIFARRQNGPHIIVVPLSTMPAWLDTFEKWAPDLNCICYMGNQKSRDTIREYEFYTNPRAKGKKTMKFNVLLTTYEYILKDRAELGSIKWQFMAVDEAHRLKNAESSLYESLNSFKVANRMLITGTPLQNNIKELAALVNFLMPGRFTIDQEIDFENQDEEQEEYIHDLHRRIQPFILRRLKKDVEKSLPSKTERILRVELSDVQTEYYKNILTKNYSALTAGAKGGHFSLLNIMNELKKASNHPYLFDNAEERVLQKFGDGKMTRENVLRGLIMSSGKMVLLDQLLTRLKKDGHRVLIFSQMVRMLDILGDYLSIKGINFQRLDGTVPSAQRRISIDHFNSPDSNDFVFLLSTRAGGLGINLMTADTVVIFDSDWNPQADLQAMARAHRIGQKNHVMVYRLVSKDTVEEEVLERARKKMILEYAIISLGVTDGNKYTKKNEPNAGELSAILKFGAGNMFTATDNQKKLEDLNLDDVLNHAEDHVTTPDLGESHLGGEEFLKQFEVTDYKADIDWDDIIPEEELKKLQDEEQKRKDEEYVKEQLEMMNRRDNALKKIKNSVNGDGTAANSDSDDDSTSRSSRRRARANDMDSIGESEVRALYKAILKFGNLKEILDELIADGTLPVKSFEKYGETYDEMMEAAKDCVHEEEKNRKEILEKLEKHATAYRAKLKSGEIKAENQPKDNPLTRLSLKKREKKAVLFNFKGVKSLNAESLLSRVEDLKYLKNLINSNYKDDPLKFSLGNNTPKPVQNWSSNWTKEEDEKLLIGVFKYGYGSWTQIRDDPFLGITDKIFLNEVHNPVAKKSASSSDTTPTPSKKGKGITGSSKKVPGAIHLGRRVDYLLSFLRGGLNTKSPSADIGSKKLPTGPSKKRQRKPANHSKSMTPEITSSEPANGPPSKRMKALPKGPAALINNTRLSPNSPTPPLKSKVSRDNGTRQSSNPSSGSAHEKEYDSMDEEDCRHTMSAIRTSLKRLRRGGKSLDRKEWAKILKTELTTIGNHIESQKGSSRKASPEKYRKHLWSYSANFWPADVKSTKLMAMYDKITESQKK

For part of these data: Results with a measured potency or affinity are listed apart.

Chain of Protein translocase subunit SecA (Escherichia coli (strain K12)) (P10408 whole entry): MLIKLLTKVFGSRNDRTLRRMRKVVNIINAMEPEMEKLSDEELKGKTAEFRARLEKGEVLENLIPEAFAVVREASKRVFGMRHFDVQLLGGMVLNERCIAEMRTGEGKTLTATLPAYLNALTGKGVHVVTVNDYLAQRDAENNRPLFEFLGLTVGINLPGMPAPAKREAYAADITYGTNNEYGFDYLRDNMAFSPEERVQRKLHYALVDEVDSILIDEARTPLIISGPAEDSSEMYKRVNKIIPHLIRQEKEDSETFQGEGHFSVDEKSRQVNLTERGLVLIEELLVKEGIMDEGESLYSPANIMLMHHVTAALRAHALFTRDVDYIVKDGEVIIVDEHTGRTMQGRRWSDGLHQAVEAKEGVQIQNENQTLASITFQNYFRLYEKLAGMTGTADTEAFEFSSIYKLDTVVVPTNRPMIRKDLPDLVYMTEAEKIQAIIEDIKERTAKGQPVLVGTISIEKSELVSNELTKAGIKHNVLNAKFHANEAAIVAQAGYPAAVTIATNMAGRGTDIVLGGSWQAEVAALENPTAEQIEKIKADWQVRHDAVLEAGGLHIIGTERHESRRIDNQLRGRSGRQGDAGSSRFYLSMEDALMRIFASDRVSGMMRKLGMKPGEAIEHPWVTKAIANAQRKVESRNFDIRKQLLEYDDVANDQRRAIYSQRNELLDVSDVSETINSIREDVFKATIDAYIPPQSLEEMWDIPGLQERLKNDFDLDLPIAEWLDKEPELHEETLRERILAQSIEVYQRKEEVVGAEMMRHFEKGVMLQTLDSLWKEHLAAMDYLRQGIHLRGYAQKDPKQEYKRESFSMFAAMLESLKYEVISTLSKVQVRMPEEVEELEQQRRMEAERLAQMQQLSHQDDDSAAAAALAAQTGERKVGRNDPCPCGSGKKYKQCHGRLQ
Chain of Sialic acid-binding Ig-like lectin 9 (Homo sapiens) (Q9Y336 whole entry): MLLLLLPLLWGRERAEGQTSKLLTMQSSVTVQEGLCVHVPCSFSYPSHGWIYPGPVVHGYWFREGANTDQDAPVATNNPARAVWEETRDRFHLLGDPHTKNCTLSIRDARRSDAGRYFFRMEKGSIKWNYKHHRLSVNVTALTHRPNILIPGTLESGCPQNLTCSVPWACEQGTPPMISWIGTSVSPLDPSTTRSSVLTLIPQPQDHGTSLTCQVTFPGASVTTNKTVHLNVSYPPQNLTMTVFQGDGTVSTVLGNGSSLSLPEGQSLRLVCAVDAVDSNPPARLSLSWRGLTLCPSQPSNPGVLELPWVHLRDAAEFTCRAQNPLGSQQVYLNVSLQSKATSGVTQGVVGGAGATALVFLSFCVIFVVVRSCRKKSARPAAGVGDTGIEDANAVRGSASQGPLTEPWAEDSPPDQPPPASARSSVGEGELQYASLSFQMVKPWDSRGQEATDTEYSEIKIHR

Turning to `Cc1cnn(CC2CCCN2C(=O)c2cc3c(F)cccc3[nH]2)c1` (stereo not given), the Percent Effect in test [1] is -2.09%; in test [2], 5.2%; in [3] it was 8.2%; in test [4], -5.6%; in test [5] it was -2.66%; in test [6] it was 2.81%. Further, the Percent Effect in [7] was 26.7%; in test [8], 1.96%; in test [9] it was 11.8%; in [10], -1.7%.
With `Cn1ncc(NCc2cc(F)cc(F)c2)c(Cl)c1=O`, the Percent Effect in [1] is -3.8%; in test [2], 13.3%; in [3] it was -5.81%; in test [4], -3.01%; in test [5] it was -10.6%; in test [6], 7.55%. Besides, the Percent Effect was 37.7% in test [7], 4.74% in test [8], 10.3% in test [9] and -11.4% in test [10].
Take `COc1ccc(OCCN(C)C(=O)NC(C)c2nncn2C)cc1` (stereo not given): the Percent Effect is -4.39% in test [1]; 10.7% in test [2]; -0.704% in test [3]; -5.02% in [4]; 5.76% in test [5]; 15.3% in test [6]. For the same compound, the Percent Effect was 17.3% in test [7], 3.68% in test [8], 12.8% in test [9] and -6.11% in test [10].
As to `COCCc1noc(CN2CCOC(Cn3nc(C)cc3C)C2)n1` (stereo not given), the Percent Effect in test [1] is -2.32%; in test [2], 10.4%; in test [3], 14.5%; in [4], 6.72%; in [5], 8.4%; in test [6], -7.89%. Further, the Percent Effect in [7] is 7.1%; in [8] it was 4.9%; in test [9] it was 18.8%; in [10], -6.59%.
As for `CC(C)c1nnc2n1CCN(C(=O)c1ccc3cc[nH]c3c1)C2`, the Percent Effect is -6.11% in test [1]; 10.7% in test [2]; 4.04% in test [3]; -1.61% in [4]; 2.66% in [5]; 1.27% in test [6]. Moreover, the Percent Effect in test [7] is 6.35%; in test [8], 5.79%; in test [9], 12.8%; in [10], -9.74%.
In the case of `COCCc1noc(CNC2CCSC2)n1` (stereo not given), the Percent Effect in test [1] is -5.2%; in test [2] it was 5.41%; in [3], 11.7%; in test [4], 7.66%; in test [5], 1.75%; in test [6], 9.93%. The Percent Effect in [7] was -4.93%; in test [8], 5.85%; in test [9], 17.1%; in [10], -3.46%.
On to `Cc1cc(C)n(CCC(=O)N2CCCC(n3cncn3)C2)n1` (stereo not given), for which the Percent Effect in test [1] was -6.39%; in test [2], 10.7%; in test [3], 6.15%; in test [4] it was 2.01%; in test [5] it was -3.99%; in test [6], 5.68%. Moreover, the Percent Effect is -5.14% in test [7], 5.79% in test [8], 15.4% in test [9] and -9.86% in test [10].
With `CN(C)c1ccc(C(=O)N2CCN(Cc3cscn3)CC2)cc1F`, the Percent Effect in test [1] came out at 0.885%; in [2] it was 13%; in [3], 8.14%; in test [4], 1.31%; in test [5] it was 3.07%; in test [6], 9.12%. In addition, the Percent Effect was -8.07% in test [7], -10.8% in test [8], 23.5% in test [9] and -2.52% in [10].
Regarding `Cc1ccc(C(=O)NCCNc2ncccc2C#N)c(=O)[nH]1`, the Percent Effect was -1.94% in test [1]; 5.2% in [2]; -3.54% in test [3]; -8.77% in [4]; -15% in [5]; 15.3% in test [6]. The Percent Effect is 17.6% in test [7], 6.86% in [8], 7.06% in [9] and -7.29% in test [10].
Consider `O=C(NCCCNc1ccccc1)c1scnc1Cl`, for which the Percent Effect was -4.57% in test [1]; 13.3% in test [2]; -2.42% in test [3]; -3.61% in test [4]; 0.444% in [5]; 8.06% in test [6]. In addition, the Percent Effect in test [7] is 24.4%; in [8], 3.68%; in [9], 12.8%; in test [10], -10.6%.
For `Cc1ncnc(NCc2cc3n(n2)CCCN(S(C)(=O)=O)C3)c1C`, the Percent Effect in [1] was -4.52%; in test [2], 8.11%; in test [3], 3.12%; in test [4], -1.07%; in [5] it was -1.75%; in test [6] it was 7.71%. The Percent Effect was -0.0892% in test [7], 5.85% in [8], 14.6% in test [9] and -4.37% in [10].
Turning to `CC(C)(C)C(O)CN1CCN(C(=O)c2cccc3[nH]ncc23)CC1` (stereo not given), the Percent Effect in test [1] was -8.1%; in test [2], 20.5%; in [3], -18.1%; in [4] it was 4.41%; in [5], -0.41%; in test [6] it was 20.4%. Also, the Percent Effect in test [7] was found to be 1.83%; in test [8], 3.35%; in test [9] it was 22.9%; in test [10], 22.1%.

Source of the values: ChEMBL document CHEMBL3988442, “University of Dundee, Small-Polar-MMV Screening Library” (2021).
